# A number with no mark means an inactive call.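 Rule for the calls: active = AUC reduced over 20% with Padj below 0.05 in at least 2 of 3 replicates; inactive = otherwise.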
# System: Bacteroides dorei
# Assay: growth AUC relative to DMSO control (median of replicates) (fraction); higher = more growth (less inhibition), active = hit call of the paper
# Conditions: 20 µM; 24 h
# Method in brief: (§1)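 Area under the growth curve was normalised to the plate median of solvent-only wells, except on the industrial chemical plate, where row and column medians were used. Curves came from gut bacterial monocultures grown anaerobically at 37 °C in mGAM with 20 µM compound (1% DMSO), starting at OD600 0.05 and read at OD600 every hour for 24 h. The minimum OD of each curve was set to 0, and values are medians of three biological replicates grown on separate days.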
row,SMILES,growth AUC
1,CCS(=O)(=O)c1nc2ccccn2c1S(=O)(=O)NC(=O)Nc1nc(OC)cc(OC)n1,0.993
2,C[Si](Cn1cncn1)(c1ccc(F)cc1)c1ccc(F)cc1,0.854
3,CCSC(=O)N1CCCCCC1,1
4,O=[N+]([O-])c1ccc(Oc2ccc(C(F)(F)F)cc2[N+](=O)[O-])cc1,0.88
5,CC#Cc1cc(C)nc(Nc2ccccc2)n1,0.941
6,COP(=O)(OC)OC1=C(Cl)C2C=CCC12 (stereo not drawn),1
7,CCC(C)[C@H]1O[C@]2(C=C[C@@H]1C)C[C@@H]1C[C@@H](C/C=C(\C)[C@@H](O[C@H]3C[C@H](OC)[C@@H](O[C@H]4C[C@H](OC)[C@@H](O)[C@H](C)O4)[C@H](C)O3)[C@@H](C)/C=C/C=C3\CO[C@@H]4[C@H](O)C(C)=C[C@@H](C(=O)O1)[C@]34O)O2.CO[C@H]1C[C@H](O[C@H]2[C@H](C)O[C@@H](O[C@@H]3/C(C)=C/C[C@@H]4C[C@@H](C[C@]5(C=C[C@H](C)[C@@H](C(C)C)O5)O4)OC(=O)[C@@H]4C=C(C)[C@@H](O)[C@H]5OC/C(=C\C=C\[C@@H]3C)[C@]54O)C[C@@H]2OC)O[C@@H](C)[C@@H]1O (stereo partly drawn),0.965
8,C[C@@H](Oc1ccc(Oc2nc3ccc(Cl)cc3o2)cc1)C(=O)O,0.924
9,N#Cc1cc(I)c(O)c(I)c1,0.776
10,CCc1cnc(C2=NC(C)(C(C)C)C(=O)N2)c(C(=O)O)c1 (stereo not drawn),0.951
11,CON(C)C(=O)Nc1ccc(Cl)cc1,1.03
12,COCC(=O)N(c1c(C)cccc1C)C(C)C(=O)OC (stereo not drawn),1.03
13,O=C1C[C@@H]2OCC=C3CN4CC[C@]56c7ccccc7N1[C@H]5[C@H]2[C@H]3C[C@H]46,0.93
14,CC(C)=CC1C(C(=O)OCN2C(=O)C3=C(CCCC3)C2=O)C1(C)C (stereo not drawn),0.976
15,CCOP(=O)(SC(C)CC)SC(C)CC (stereo not drawn),1.02
16,Oc1ccc(Cl)c(Cl)c1Cl,1.02
17,CSc1nnc(C(C)(C)C)c(=O)n1N,1.02
18,Oc1c(Cl)ccc(Cl)c1Cl,0.954
19,CCC1COC(Cn2cncn2)(c2ccc(Cl)cc2Cl)O1 (stereo not drawn),0.976
20,O=[N+]([O-])/N=C1\NCCN1Cc1ccc(Cl)nc1,1.03

row,SMILES,growth AUC
1,CCCCCCCCCCCCCN1CC(C)OC(C)C1 (stereo not drawn),1.01
2,O=[N+]([O-])c1ccc(Oc2ccc(Cl)cc2Cl)cc1,0.973
3,COc1cc(OC)nc(NC(=O)NS(=O)(=O)c2cc(NC=O)ccc2C(=O)N(C)C)n1,0.984
4,C[N+](C)(C)CCCl.[Cl-],0.983
5,O=c1ccc(=O)[nH][nH]1,0.989
6,CCC(C)(c1ccc(O)cc1)c1ccc(O)cc1,0.967
7,Cc1cc(C(F)(C(F)(F)F)C(F)(F)F)ccc1NC(=O)c1cccc(I)c1C(=O)NC(C)(C)CS(C)(=O)=O,1
8,CN(C)C(=O)Nc1ccc(Cl)cc1,1.01
9,O=C(O)C1(O)c2ccccc2-c2ccc(Cl)cc21 (stereo not drawn),1.08
10,N#CCNC(=O)c1cnccc1C(F)(F)F,1
11,CCOP(=S)(OCC)Oc1nc(Cl)n(C(C)C)n1,1.01
12,CCCCN(CC)C(=O)SCCC,0.972
13,c1coc(-c2nc3ccccc3[nH]2)c1,0.919
14,CC(C)Nc1nc(Cl)nc(NC(C)C)n1,0.965
15,CN=C=S,0.988
16,Clc1ccc(Cl)c(Cl)c1,1.01
17,O=C1C2(Cl)C3(Cl)C4(Cl)C(Cl)(Cl)C5(Cl)C3(Cl)C1(Cl)C5(Cl)C24Cl (stereo not drawn),0.0186 (active)
18,Nc1ccncc1,1.04
19,O=C(O)c1cc(Cl)ccc1Cl,0.961

# System: Bacteroides stercoris
# Assay: as above
# Conditions: 20 µM; 24 h
# Method in brief: as §1
row,SMILES,growth AUC
1,CCS(=O)(=O)c1nc2ccccn2c1S(=O)(=O)NC(=O)Nc1nc(OC)cc(OC)n1,1
2,C[Si](Cn1cncn1)(c1ccc(F)cc1)c1ccc(F)cc1,0.952
3,CCSC(=O)N1CCCCCC1,1
4,O=[N+]([O-])c1ccc(Oc2ccc(C(F)(F)F)cc2[N+](=O)[O-])cc1,1.05
5,CC#Cc1cc(C)nc(Nc2ccccc2)n1,1
6,COP(=O)(OC)OC1=C(Cl)C2C=CCC12 (stereo not drawn),1.42
7,CCC(C)[C@H]1O[C@]2(C=C[C@@H]1C)C[C@@H]1C[C@@H](C/C=C(\C)[C@@H](O[C@H]3C[C@H](OC)[C@@H](O[C@H]4C[C@H](OC)[C@@H](O)[C@H](C)O4)[C@H](C)O3)[C@@H](C)/C=C/C=C3\CO[C@@H]4[C@H](O)C(C)=C[C@@H](C(=O)O1)[C@]34O)O2.CO[C@H]1C[C@H](O[C@H]2[C@H](C)O[C@@H](O[C@@H]3/C(C)=C/C[C@@H]4C[C@@H](C[C@]5(C=C[C@H](C)[C@@H](C(C)C)O5)O4)OC(=O)[C@@H]4C=C(C)[C@@H](O)[C@H]5OC/C(=C\C=C\[C@@H]3C)[C@]54O)C[C@@H]2OC)O[C@@H](C)[C@@H]1O (stereo partly drawn),0.915
8,C[C@@H](Oc1ccc(Oc2nc3ccc(Cl)cc3o2)cc1)C(=O)O,1.09
9,N#Cc1cc(I)c(O)c(I)c1,0.939
10,CCc1cnc(C2=NC(C)(C(C)C)C(=O)N2)c(C(=O)O)c1 (stereo not drawn),0.985
11,CON(C)C(=O)Nc1ccc(Cl)cc1,0.97
12,COCC(=O)N(c1c(C)cccc1C)C(C)C(=O)OC (stereo not drawn),1.08
13,O=C1C[C@@H]2OCC=C3CN4CC[C@]56c7ccccc7N1[C@H]5[C@H]2[C@H]3C[C@H]46,0.898
14,CC(C)=CC1C(C(=O)OCN2C(=O)C3=C(CCCC3)C2=O)C1(C)C (stereo not drawn),0.877
15,CCOP(=O)(SC(C)CC)SC(C)CC (stereo not drawn),0.949
16,Oc1ccc(Cl)c(Cl)c1Cl,1.15
17,CSc1nnc(C(C)(C)C)c(=O)n1N,1.06
18,Oc1c(Cl)ccc(Cl)c1Cl,1.15
19,CCC1COC(Cn2cncn2)(c2ccc(Cl)cc2Cl)O1 (stereo not drawn),0.938
20,O=[N+]([O-])/N=C1\NCCN1Cc1ccc(Cl)nc1,1.08

row,SMILES,growth AUC
1,CCCCCCCCCCCCCN1CC(C)OC(C)C1 (stereo not drawn),1.03
2,O=[N+]([O-])c1ccc(Oc2ccc(Cl)cc2Cl)cc1,1.09
3,COc1cc(OC)nc(NC(=O)NS(=O)(=O)c2cc(NC=O)ccc2C(=O)N(C)C)n1,1.06
4,C[N+](C)(C)CCCl.[Cl-],1.08
5,O=c1ccc(=O)[nH][nH]1,0.951
6,CCC(C)(c1ccc(O)cc1)c1ccc(O)cc1,0.927
7,Cc1cc(C(F)(C(F)(F)F)C(F)(F)F)ccc1NC(=O)c1cccc(I)c1C(=O)NC(C)(C)CS(C)(=O)=O,0.937
8,CN(C)C(=O)Nc1ccc(Cl)cc1,1.05
9,O=C(O)C1(O)c2ccccc2-c2ccc(Cl)cc21 (stereo not drawn),1.04
10,N#CCNC(=O)c1cnccc1C(F)(F)F,0.966
11,CCOP(=S)(OCC)Oc1nc(Cl)n(C(C)C)n1,1.14
12,CCCCN(CC)C(=O)SCCC,1.11
13,c1coc(-c2nc3ccccc3[nH]2)c1,1.17
14,CC(C)Nc1nc(Cl)nc(NC(C)C)n1,1.14
15,CN=C=S,1.07
16,Clc1ccc(Cl)c(Cl)c1,1.24
17,O=C1C2(Cl)C3(Cl)C4(Cl)C(Cl)(Cl)C5(Cl)C3(Cl)C1(Cl)C5(Cl)C24Cl (stereo not drawn),0.00866 (active)
18,Nc1ccncc1,1.02
19,O=C(O)c1cc(Cl)ccc1Cl,0.89

# — the supplement of paper PMC12669032
